# Assay results reported in PubChem BioAssay (Tox21).
# Results filed as inconclusive are left out. Where a call stands in place of a potency, no number is given. A number with no mark means an inactive call. Calls of active or inactive are those of the source. Unless noted, the call rests on the fitted dose curve; in most records, active means well fitted cell-killing curve with a large enough effect in the repeat runs (not every such curve was filed as active); inconclusive means weak or mixed curves, or effect the other way; inactive means no such curve, though single readings can be large or run the other way.
# Molecular target: Nuclear receptor subfamily 1 group I member 3 (Homo sapiens) (UniProt Q14994)
# Assay: qHTS assay to identify small molecule agonists of the constitutive androstane receptor (CAR) signaling pathway (AID 1224839; active means well fitted curve in the direction sought with a large enough effect in the repeat runs; an effect the other way counts as inactive or inconclusive; further: nearly all actives have a fitted effect of over 15% in size; further: potency means the concentration at half of the fitted maximal effect)
# Details: HepG2 hCAR CYP2B6-luciferase, agonist mode, 24 h; series mostly up to 92.4 µM
# Procedure, shortened: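 Double-stable HepG2 cells (hCAR, CYP2B6-2.2kb) seeded 4 h before compound addition. Exposure 24 h with 0.75 uM PK11195 final. Luciferase detected by ONE-Glo.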
# Sequence of Nuclear receptor subfamily 1 group I member 3 (Homo sapiens) (Q14994 whole entry, looked up): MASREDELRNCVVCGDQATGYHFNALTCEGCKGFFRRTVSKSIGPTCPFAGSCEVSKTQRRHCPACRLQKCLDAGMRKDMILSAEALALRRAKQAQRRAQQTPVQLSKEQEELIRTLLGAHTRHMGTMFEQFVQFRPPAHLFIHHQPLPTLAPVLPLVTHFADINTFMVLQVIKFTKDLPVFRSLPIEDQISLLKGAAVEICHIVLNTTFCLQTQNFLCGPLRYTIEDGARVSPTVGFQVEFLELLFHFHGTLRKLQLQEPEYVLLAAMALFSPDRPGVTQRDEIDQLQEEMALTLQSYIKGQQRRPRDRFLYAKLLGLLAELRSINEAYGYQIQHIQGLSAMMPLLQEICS
row,SMILES,Potency
1,Cc1cccc(C)c1NC(=O)c1cc(S(N)(=O)=O)c(Cl)cc1O,inactive
2,CCCC(=O)OC(=O)CCC,inactive
3,CSSc1ccoc1C,inactive
4,Nc1ccc(S(=O)(=O)NCc2ccccc2)cc1,inactive
5,CCCCCCCC(=O)OCCCCCC,inactive
6,Cc1cc([N+](=O)[O-])ccc1N,inactive
7,CCN(CC)CCOC(=O)C(c1ccccc1)c1ccccc1,inactive
8,Cc1cc(CCCOc2c(C)cc(-c3noc(C(F)(F)F)n3)cc2C)on1,23.7 µM (active)
9,CCCCCCC(CO)CCCC (centres undefined),inactive
10,CC(C)N(C)C,inactive
11,CC(C)(O)c1coc(S(=O)(=O)NC(=O)Nc2c3c(cc4c2CCC4)CCC3)c1,inactive
12,CCOC(=O)C(C)O (centres undefined),inactive
13,CCCc1nc2c(C)cc(-c3nc4ccccc4n3C)cc2n1Cc1ccc(-c2ccccc2C(=O)O)cc1,inactive
14,CC1CCc2nccnc21 (centres undefined),inactive
15,O=c1[nH][nH]c(=O)c2cc([N+](=O)[O-])ccc12,inactive
16,CC(C)c1ccc(C(=O)N=C(N)N)cc1S(C)(=O)=O,inactive
17,COc1cc(C(C)=O)ccc1OCCCN1CCC(c2noc3cc(F)ccc23)CC1,inactive
18,CCCCCCCCCCCC(=O)OCC(O)CO (centres undefined),inactive
19,BrC(Br)C(Br)Br,inactive
20,CCC(Cl)CC(Cl)C(Cl)C(Cl)C(Cl)C(C)Cl (centres undefined),2.65 µM (active)
21,O=C1OC(=O)c2c(Br)c(Br)c(Br)c(Br)c21,inactive
22,O=c1[nH]c2cc(C(F)(F)F)c(N3CCOCC3)cc2n(CP(=O)(O)O)c1=O,inactive

# System: not listed separately
# Assay: qHTS assay to identify small molecule antagonists of the estrogen related receptor signaling pathway with the pleiotropic PPARgamma coactivator (PGC) from Tox21 10K library - cell viability counter screen (AID 1224840); further: nearly all actives have a fitted effect of over 40% in size
# Details: PGC/ERR reporter cells viability, CellTiter-Fluor, 17.5 h; series mostly up to 92.4 µM
# Procedure, shortened: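 Counter-screen for cytotoxicity: after 17.5 h compound exposure at 37 C, CellTiter-Fluor reagent added to PGC/ERR cells for 30 min and fluorescence read. Cells were seeded at 2,000 per well 6 h before dosing.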
SMILES,Potency,"viability change, negative = cytotoxic"
O=C(O)CCCc1c[nH]c2ccccc12,inactive,–
Cc1cccc(C)c1NC(=O)c1cc(S(N)(=O)=O)c(Cl)cc1O,inactive,–
CCCC(=O)OC(=O)CCC,inactive,–
O=CNNC=O,inactive,–
CSSc1ccoc1C,inactive,–
Nc1ccc(S(=O)(=O)NCc2ccccc2)cc1,inactive,–
CCCCCCCC(=O)OCCCCCC,inactive,–
c1ccc(CCCc2ccncc2)cc1,inactive,–
CCN(CC)C(=O)N1CCN(C)CC1,inactive,–
COc1ccc(C2C(=O)c3ccccc3C2=O)cc1,inactive,–
O=C(c1ccccc1)c1ccc(O)cc1,inactive,–
CCN(CC)CCOC(=O)C(c1ccccc1)c1ccccc1,inactive,–
Cc1cc(CCCOc2c(C)cc(-c3noc(C(F)(F)F)n3)cc2C)on1,inactive,–
CCCCCCC(CO)CCCC (centres undefined),inactive,–
CCCOC(=O)c1c(Cl)c(Cl)c(Cl)c(Cl)c1C(=O)OCCC,inactive,–
C=CC(=O)O,inactive,–
CC(C)N(C)C,inactive,–
CC(=O)NNC(C)=O,inactive,–
CC(C)(O)c1coc(S(=O)(=O)NC(=O)Nc2c3c(cc4c2CCC4)CCC3)c1,inactive,–

SMILES,Potency,"viability change, negative = cytotoxic"
CCOC(=O)C(C)O (centres undefined),inactive,–
Cc1cccc2sc(N)nc12,inactive,–
CCCc1nc2c(C)cc(-c3nc4ccccc4n3C)cc2n1Cc1ccc(-c2ccccc2C(=O)O)cc1,inactive,–
CC1CCc2nccnc21 (centres undefined),inactive,–
c1ccc2sc(SSc3nc4ccccc4s3)nc2c1,–,10.2% [at 19 µM]
Cc1ccc2nc(N)[nH]c(=O)c2c1Sc1ccncc1,inactive,–
Nc1nc(-c2ccc([N+](=O)[O-])cc2)cs1,inactive,–
O=c1[nH][nH]c(=O)c2cc([N+](=O)[O-])ccc12,inactive,–
CC1=CC[C@@H]2C[C@H]1C2(C)C,–,-1.25% [at 19 µM]
CC(C)c1ccc(C(=O)N=C(N)N)cc1S(C)(=O)=O,inactive,–
COc1cc(C(C)=O)ccc1OCCCN1CCC(c2noc3cc(F)ccc23)CC1,inactive,–
CCCCCCCCCCCC(=O)OCC(O)CO (centres undefined),inactive,–
CCCCCCCCCCCCCOS(=O)(=O)O,inactive,–
BrC(Br)C(Br)Br,inactive,–
CCC(Cl)CC(Cl)C(Cl)C(Cl)C(Cl)C(C)Cl (centres undefined),–,-3.01% [at 19 µM]
O=C1OC(=O)c2c(Br)c(Br)c(Br)c(Br)c21,inactive,–
CC(C)OC(=O)c1ccccc1C(=O)OC(C)C,inactive,–
O=c1[nH]c2cc(C(F)(F)F)c(N3CCOCC3)cc2n(CP(=O)(O)O)c1=O,inactive,–
COc1ccc(C)cc1,inactive,–

# System: not listed separately
# Assay: qHTS assay to identify small molecule antagonists of the estrogen related receptor signaling pathway with the pleiotropic PPARgamma coactivator (PGC) from Tox21 10K library (AID 1224841; call rule not given here; further: actives are mostly falling curves and most rising ones were filed inactive; nearly all actives have a fitted effect of over 50% in size)
# Details: PGC/ERR reporter cell line, ONE-Glo luciferase, 18 h; series mostly up to 92.4 µM
# Procedure, shortened: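 Luminescence (One-Glo, 30 min at room temperature) after 18 h compound treatment at 37 C of PGC/ERR reporter cells plated at 2,000 cells/well and settled 6 h beforehand.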
row,SMILES,Potency
1,O=C(O)CCCc1c[nH]c2ccccc12,inactive
2,CCCCCCCC(=O)OCCCCCC,inactive
3,COc1ccc(C2C(=O)c3ccccc3C2=O)cc1,inactive
4,O=C(c1ccccc1)c1ccc(O)cc1,inactive
5,CCCOC(=O)c1c(Cl)c(Cl)c(Cl)c(Cl)c1C(=O)OCCC,inactive
6,CC(=O)NNC(C)=O,inactive
7,CC1CCc2nccnc21 (centres undefined),inactive
8,Cc1ccc2nc(N)[nH]c(=O)c2c1Sc1ccncc1,inactive
9,CCCCCCCCCCCC(=O)OCC(O)CO (centres undefined),inactive

# System: not listed separately
# Assay: qHTS assay to identify small molecule agonists of the estrogen related receptor signaling pathway with the pleiotropic PPARgamma coactivator (PGC) from Tox21 10K library (AID 1224842; active means well fitted curve in the direction sought with a large enough effect in the repeat runs; an effect the other way counts as inactive or inconclusive; further: nearly all actives have a fitted effect of over 15% in size; further: potency means the concentration at half of the fitted maximal effect)
# Details: PGC/ERR reporter cell line, luciferase ONE-Glo, 18 h; series mostly up to 92.4 µM
# Procedure, shortened: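 PGC/ERR reporter cell line, 2,000 cells per well, incubated 6 h at 37 C before 23 nL compound in DMSO was added. After 18 h at 37 C, One-Glo luminescence read following 30 min at room temperature.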
row,SMILES,Potency
1,O=C(O)CCCc1c[nH]c2ccccc12,inactive
2,CCCCCCCC(=O)OCCCCCC,inactive
3,CCN(CC)C(=O)N1CCN(C)CC1,inactive
4,COc1ccc(C2C(=O)c3ccccc3C2=O)cc1,10.6 µM (active)
5,O=C(c1ccccc1)c1ccc(O)cc1,inactive
6,CCCOC(=O)c1c(Cl)c(Cl)c(Cl)c(Cl)c1C(=O)OCCC,inactive
7,CC(=O)NNC(C)=O,inactive
8,CC1CCc2nccnc21 (centres undefined),inactive
9,Cc1ccc2nc(N)[nH]c(=O)c2c1Sc1ccncc1,inactive
10,CCCCCCCCCCCC(=O)OCC(O)CO (centres undefined),inactive
